This is part of a sample that, as a whole, favours compounds with a hit. Of some 83,000 tested, about 20% had one in any assay.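 Values shown are percent growth following 48 h exposure of cells in 96-well plates to a single concentration of compound; below 10 was considered active.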 Values without a mark were called inactive. The source made the active and inactive calls.
What was measured:
Assay in all cases: NCI-60 one-dose screen, 48 h (100 = growth as untreated, 0 = no growth, -100 = all killed)
Conditions in all cases: 10 µM
[1] = test system: DU-145 prostate
[2] = test system: K-562 leukemia
[3] = test system: MALME-3M melanoma
[4] = test system: MDA-MB-231 breast
[5] = test system: RXF 393 renal
[6] = test system: SF-268 CNS
[7] = test system: SF-295 CNS
[8] = test system: SF-539 CNS
[9] = test system: UACC-257 melanoma
[10] = test system: M14 melanoma

Row | SMILES | growth [1] | growth [2] | growth [3] | growth [4] | growth [5] | growth [6] | growth [7] | growth [8] | growth [9] | growth [10]
1 | C=CCc1cc(Nc2c3ccc(Cl)cc3nc3ccc(OC)cc23)cc(CN(CC)CC)c1O | 20.5% | 3.36% (active) | 2.15% (active) | 0.676% (active) | 32.1% | 23% | -2.05% (active) | 21.2% | 4.74% (active) | 19.8%
2 | COc1cc(C(=O)n2nc(N)c3c(C)cc(C)nc32)cc(OC)c1OC | 93.3% | 18.2% | 89% | 87.7% | 83.2% | 79.1% | 75.9% | 64.6% | 90.9% | 80.2%
3 | CCOC(=O)c1c(C)n(-c2ccc(Cl)cc2)c2ccc(OC(=O)/C=C/c3ccccc3)cc12 | 91% | 25.4% | 72.9% | 63.4% | 73.7% | 94.1% | 79.4% | 92.7% | 84.2% | 83.1%
4 | CC(C)C[C@H](NC(=O)Cn1ccc(Nc2ccccc2)cc1=O)B(O)O | 38.9% | 39.1% | -11.7% (active) | 48.9% | -16.7% (active) | 34.2% | 37.8% | -57.7% (active) | 7.65% (active) | 31.8%
5 | Cc1ccc2nc(-c3ccc(OCC(=O)N=Nc4c(O)[nH]c5ccccc45)cc3)[nH]c2c1 | 73.3% | 5.23% (active) | 95.8% | 74.4% | 102% | 102% | 97.1% | 100% | 103% | 77.3%
6 | Fc1ccc2[nH]c3c(NCCCN4CCOCC4)ncnc3c2c1 | 79.2% | 73.9% | 61.5% | 55.6% | 60.8% | 61.5% | 39% | 65% | 107% | 85.3%
7 | COc1cc(C2=Nc3c/c(=C\c4c(O)[nH]c5ccc(Cl)cc45)ccc3=N2)cc(OC)c1OC | 4.46% (active) | 17.3% | -51.8% (active) | 2.35% (active) | 1.13% (active) | -51.5% (active) | 83.3% | -52.4% (active) | -77% (active) | -21.6% (active)
8 | COC(=O)[C@]12CC[C@@H](C)[C@H](C)[C@@H]1C1=CC[C@@H]3[C@@]4(C)CC(=O)[C@H](O)[C@@](C)(CO)[C@@H]4C(=O)C[C@@]3(C)[C@]1(C)CC2 | -44.4% (active) | -69.5% (active) | -35.2% (active) | -34.2% (active) | -41.4% (active) | 4.33% (active) | -0.778% (active) | 16.5% | 7.73% (active) | 10.1%
9 | N#C/C(=C/c1cc([N+](=O)[O-])ccc1Cl)C(N)=O | 92.7% | 38.8% | 99% | 111% | 99.2% | 96.4% | 98.1% | 101% | 97.8% | 88.8%
10 | Cc1nc2sccn2c1-c1csc(Nc2cccc(Cl)c2C)n1 | 78.7% | 16% | 58.9% | 65.4% | 67.8% | 80.1% | 37.8% | 63.8% | 34% | 50.8%
11 | CCOC(=S)Sc1ccc([N+](=O)[O-])cc1[N+](=O)[O-] | 95.5% | 7.81% (active) | 84.1% | 88.4% | 108% | 104% | 99.2% | 26.2% | 79.2% | 36.2%
12 | CCc1ccc(-c2nnc(COc3ccc(-c4nc5ccccc5[nH]4)cc3OC)o2)cc1 | 48.1% | 33% | 47.6% | 10.5% | 68.7% | 52.8% | 79.3% | 6.55% (active) | 88.7% | 56.5%
13 | Cn1cnc([N+](=O)[O-])c1/C=C1\Oc2ccc(Cl)cc2C1=O | 94.2% | 52.4% | 87.6% | 86.7% | 99.1% | 86.5% | 105% | 99.2% | 84.9% | 87.5%
14 | Cc1cc(C)c(C(=O)OC(C)CNC2CCCCC2)c(C)c1 (stereo not given) | 106% | 81.2% | 108% | 102% | 105% | 99.7% | 97.7% | 99.2% | 97.7% | 90.5%
15 | COc1c(-c2c3sc(=O)[nH]c3nc3c2c(=O)[nH]n3C(C)C)cc2c(c1OC)OCO2 | 108% | 86% | 80.3% | 108% | 110% | 102% | 88.3% | 94.8% | 99.7% | 93.8%
16 | CC1(C)CNC(=O)N1 | 110% | 98.1% | 95.2% | 100% | 108% | 103% | 98.7% | 98.9% | 99.8% | 94.1%
17 | COc1cc(C2C=C(c3ccc(Cl)cc3)N=C3SC(C)=CN32)cc(OC)c1OC (stereo not given) | 99.9% | 91.1% | 88.7% | 103% | 92.6% | 104% | 82.2% | 99.1% | 101% | 95%
18 | CCOC(=O)c1ccc(N(C=O)CCC(=O)CCl)cc1 | -25.8% (active) | 4.03% (active) | 45.1% | -16.5% (active) | -37.7% (active) | 6.04% (active) | -16.1% (active) | -31.2% (active) | 39% | -5.18% (active)
19 | COc1cc(CSc2nc3ccc(C)cc3c(=O)n2-c2ccccc2)cc(OC)c1OC | 29.8% | 10.4% | 42.5% | 38% | 14.2% | 47.5% | 32.8% | 3.56% (active) | 50.2% | 17.2%
20 | Nc1ncncc1-c1ccc(F)cc1 | 115% | 109% | 112% | 127% | 109% | 112% | 100% | 95.6% | 118% | 107%
21 | Cc1cccc2c1O/C(=C\c1ncc([N+](=O)[O-])n1C)C2=O | -29.7% (active) | 0.421% (active) | -51.5% (active) | -7.78% (active) | -63.7% (active) | -26.4% (active) | -15.2% (active) | -61% (active) | -40.8% (active) | -49.2% (active)
22 | NC1CCC(Nc2nc(NCc3ccc(-c4cccs4)nc3)c3ncn(C4CCCC4)c3n2)CC1 (stereo not given) | 8.83% (active) | -6% (active) | -74.7% (active) | -0.601% (active) | -50% (active) | -5.75% (active) | 0.906% (active) | -56.7% (active) | -74.6% (active) | -80.6% (active)
23 | CCCCCCCCCCCCCCCC(=O)N1CCN(C)CC1 | 87.2% | 15.9% | 90.3% | 54.7% | 77% | 73.7% | 83.7% | 73.9% | 91.8% | 80.2%
24 | CC(=O)Oc1c(C)c(C)c2c(c1C)CCC(C)(CC(=O)OCCCCCCCCCCC[P+](c1ccccc1)(c1ccccc1)c1ccccc1)O2 (stereo not given) | -71.5% (active) | -33.9% (active) | -66.3% (active) | -88.9% (active) | -89.5% (active) | -72.3% (active) | -79.8% (active) | -93.6% (active) | -80.5% (active) | -87.5% (active)
25 | Nc1c(CNCc2nnn(Cc3ccccc3)c2N)nnn1Cc1ccccc1 | 107% | 93.6% | 79.9% | 108% | 99.7% | 103% | 101% | 95.6% | 103% | 98.5%
26 | COc1ccc(S(=O)(=O)Nc2ccc(OCc3nnc(-c4ccc(Cl)cc4)o3)c(F)c2)cc1 | 76.7% | 43.2% | 67.8% | 54.6% | 63.1% | 59.9% | 43.8% | 70.5% | 23.3% | 78%
27 | Fc1cc(-c2ncc(-c3cc(F)c(F)c(F)c3)c(NC3CCCCCC3)n2)cc(F)c1F | 105% | 101% | 140% | 104% | 96.1% | 107% | 90.1% | 105% | 87.6% | 109%

From PubChem BioAssay (NCI)
